We go through 7 compounds from PubChem BioAssay (NCI).

SMILES strings stand for the structures. Compounds without any hit were thinned out: in the full panel of roughly 83,000, 20% have a hit.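 Cells were grown in 96-well plates and exposed to the test compound at a single concentration for 48 hours; results are reported as percent growth, with values below 10 considered active.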 Unmarked numbers belong to inactive results. The source made the active and inactive calls.

Among the test systems are SR leukemia; RPMI-8226 leukemia; OVCAR-8 ovarian; OVCAR-5 ovarian; SK-OV-3 ovarian; IGROV1 ovarian; OVCAR-3 ovarian; HS 578T breast; NCI/ADR-RES ovarian; T-47D breast; BT-549 breast; MDA-MB-435 melanoma; SW-620 colon; HCT-116 colon; HCC-2998 colon; KM12 colon; MCF7 breast.
Common to all, as to experiment: NCI-60 one-dose screen, 48 h (100 = growth as untreated, 0 = no growth, -100 = all killed)
What all share (conditions): 10 µM unless noted

As for `C=C(CC(=O)OC)C(C)=O`, the growth was 112% in the test with SR leukemia; 120% with RPMI-8226 leukemia; 107% with OVCAR-8 ovarian; 112% in the test on OVCAR-5 ovarian; 103% in the test with SK-OV-3 ovarian; 101% in the test with IGROV1 ovarian. Besides, the growth in the test with OVCAR-3 ovarian is 106%; in the test with HS 578T breast, 96.5%; in the test with NCI/ADR-RES ovarian, 113%; with T-47D breast, 108%; in the test on BT-549 breast, 127%; in the test with MDA-MB-435 melanoma, 116%. Further, the growth is 102% in the test on SW-620 colon, 116% in the test with HCT-116 colon, 112% in the test with HCC-2998 colon and 102% in the test with KM12 colon.
For the compound `Cc1ccc(-n2nc3n(/c2=N\C(=O)NS(=O)(=O)c2ccc(C)cc2)CCN3C2=NCCN2)cc1`, the growth in the test with SR leukemia is 135%; in the test on RPMI-8226 leukemia it was 106%; with OVCAR-8 ovarian, 103%; in the test with OVCAR-5 ovarian it was 95.4%; in the test with SK-OV-3 ovarian, 99.1%; in the test with IGROV1 ovarian it was 104%. In addition, the growth is 109% in the test with OVCAR-3 ovarian; 99.7% with HS 578T breast; 105% in the test with NCI/ADR-RES ovarian; 78.3% in the test with T-47D breast; 97.3% in the test on MDA-MB-435 melanoma; 104% in the test with SW-620 colon. Further, the growth was 94.6% in the test with MCF7 breast, 97.3% in the test with HCC-2998 colon and 105% with KM12 colon.
Take `CCN(CC)c1ccc2cc(C(Nc3ccc(Br)c(C(F)(F)F)c3)c3nnnn3C(C)(C)C)c(=O)oc2c1` (stereo not given): the growth in the test on SR leukemia is 98.8%; with RPMI-8226 leukemia, 87.1%; in the test on OVCAR-8 ovarian it was 91.5%; with OVCAR-5 ovarian it was 92%; with SK-OV-3 ovarian it was 84.7%; in the test with IGROV1 ovarian, 106%. Also, the growth with OVCAR-3 ovarian was 104%; in the test on HS 578T breast, 79.6%; in the test on NCI/ADR-RES ovarian, 93.8%; with T-47D breast it was 64.2%; in the test on BT-549 breast, 97.3%; in the test with MDA-MB-435 melanoma it was 99.4%. In addition, the growth with SW-620 colon is 98.7%; in the test with MCF7 breast, 73.8%; in the test on HCT-116 colon, 93.5%; in the test with HCC-2998 colon, 106%; with KM12 colon it was 102%.
Take `N#C/C(C(=O)c1ccccc1)=C1/C(=O)Nc2ccc(Br)cc21`: the growth was 101% in the test on SR leukemia; 102% in the test on RPMI-8226 leukemia; 99.5% with OVCAR-8 ovarian; 107% with OVCAR-5 ovarian; 85.7% in the test with SK-OV-3 ovarian; 90.9% in the test on IGROV1 ovarian. Moreover, the growth was 107% with OVCAR-3 ovarian; 92.5% in the test on HS 578T breast; 98.8% with NCI/ADR-RES ovarian; 90.5% with T-47D breast; 99.2% in the test on BT-549 breast; 102% with MDA-MB-435 melanoma. Further, the growth in the test on SW-620 colon is 97%; in the test on HCT-116 colon, 99.8%; with HCC-2998 colon it was 99.7%; in the test on KM12 colon, 105%.
With `CO[C@H]1CC[C@@]2(C)C(=CC[C@H]3[C@@H]4C[C@H](O)C[C@@]4(C)CC[C@@H]32)C1`, the growth was 14.1% with SR leukemia; 54.5% with RPMI-8226 leukemia; 82.5% in the test on OVCAR-8 ovarian; 102% in the test with OVCAR-5 ovarian; 39.1% with SK-OV-3 ovarian; 53.8% with IGROV1 ovarian. Also, the growth with OVCAR-3 ovarian was 28.7%; with HS 578T breast it was 60.8%; in the test on NCI/ADR-RES ovarian, 39.1%; in the test with T-47D breast it was 54%; in the test with BT-549 breast it was 79.5%; in the test with MDA-MB-435 melanoma it was -16.9% (active). The growth in the test on SW-620 colon was 28.8%; in the test with MCF7 breast, 25.7%; in the test with HCT-116 colon, 29.2%; with HCC-2998 colon, 68.4%; with KM12 colon, 35.7%.
With `Cc1nc(Cl)cc(N(c2cc(Cl)nc(C)n2)c2ncc(C(=O)Nc3c(C)cccc3Cl)s2)n1`, the growth in the test on SR leukemia is 86.9%; in the test with RPMI-8226 leukemia it was 50.8%; in the test with OVCAR-8 ovarian, 63.1%; in the test on OVCAR-5 ovarian, 38.5%; in the test on SK-OV-3 ovarian it was 39.8%; in the test with IGROV1 ovarian, -22% (active). In addition, the growth was 49.9% with OVCAR-3 ovarian; -1.46% (active) in the test with HS 578T breast; 59.3% in the test with NCI/ADR-RES ovarian; 23.5% in the test with T-47D breast; 93.3% in the test on BT-549 breast; 71.8% with MDA-MB-435 melanoma. In addition, the growth in the test on SW-620 colon was 96.6%; with MCF7 breast it was 53.3%; in the test on HCT-116 colon it was 19.1%; in the test on HCC-2998 colon, 80.7%; in the test on KM12 colon, 79.7%.
In the case of `CC1(C)CC[C@]2(C(=O)O)CC[C@]3(C)[C@H](CC[C@@H]4[C@@]5(C)CCC(=O)C(C)(C)[C@@H]5CC[C@]43C)[C@H]2[C@H]1OC(=O)C(F)(F)F`, the growth is 14.6% [100 µM] with SR leukemia; -42.9% [100 µM] (active) in the test on RPMI-8226 leukemia; -81.4% [100 µM] (active) with OVCAR-8 ovarian; -53.1% [100 µM] (active) in the test on OVCAR-5 ovarian; -2.75% [100 µM] (active) in the test on SK-OV-3 ovarian; -64.7% [100 µM] (active) in the test on IGROV1 ovarian. Further, the growth in the test with OVCAR-3 ovarian was -67.4% [100 µM] (active); in the test with HS 578T breast it was -42.1% [100 µM] (active); in the test with NCI/ADR-RES ovarian, -77.6% [100 µM] (active); with T-47D breast, -25.2% [100 µM] (active); with BT-549 breast it was -70% [100 µM] (active); with MDA-MB-435 melanoma, -69.3% [100 µM] (active). Moreover, the growth is -64.9% [100 µM] (active) with SW-620 colon; -40.1% [100 µM] (active) with MCF7 breast; -66.3% [100 µM] (active) with HCT-116 colon; -93.7% [100 µM] (active) in the test on HCC-2998 colon; -75.7% [100 µM] (active) in the test with KM12 colon.
